Rows were chosen to be rich in hits. Some 5.9% of all compounds tested hit in one or more screens of this group.
GLP1R inv ag – GLP-1 receptor (human) inverse agonism; AID 624417; Potency, µM (top dose mostly 38.3 µM), without a hit: at the highest dose activity change, negative = inhibition, usual class: inhibitors; HEK293 GLP-1R CRE-luciferase, luminescence, 24 h; GLP-1R form is constitutively active; 410,000 compounds, 1.6% hits; note: % is set by controls: 0 for no effect and ±100 for the full control effect; nearly all actives have a fitted effect of over 55% in size
Target sequence (P43220 whole entry, looked up): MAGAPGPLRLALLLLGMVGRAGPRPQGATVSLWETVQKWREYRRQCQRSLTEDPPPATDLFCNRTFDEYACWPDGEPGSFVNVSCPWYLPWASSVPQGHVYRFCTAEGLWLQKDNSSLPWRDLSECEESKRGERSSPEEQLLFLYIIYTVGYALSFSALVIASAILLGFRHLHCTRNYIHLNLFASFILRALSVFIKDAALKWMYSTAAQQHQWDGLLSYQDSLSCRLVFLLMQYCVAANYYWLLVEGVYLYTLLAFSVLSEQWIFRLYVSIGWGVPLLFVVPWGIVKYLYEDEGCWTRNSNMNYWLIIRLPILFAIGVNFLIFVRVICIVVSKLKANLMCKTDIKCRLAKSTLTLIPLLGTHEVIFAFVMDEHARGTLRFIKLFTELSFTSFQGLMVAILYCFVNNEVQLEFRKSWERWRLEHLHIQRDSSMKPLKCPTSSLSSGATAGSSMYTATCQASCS
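Inverse agonists were sought by their lowering of basal cAMP reporter luciferase output in HEK293 cells stably carrying constitutively active human GLP-1R, after 24 h compound treatment.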
Gal4-VP16 FLuc – counter-screen for ROR gamma inhibitors: Gal4-VP16 reporter | Drosophila S2 Gal4-VP16 UAS-luciferase, luminescence, 20 h | Potency, µM (titrated, usually from 53.6 µM), for inactives: top-dose activity, negative = inhibition, hits mostly inhibitors | 310,000 compounds, 3.5% hits;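 note: Gal4-VP16 expression switched on by copper sulfate through the metallothionein promoter; % is set by controls: 0 for no effect and ±100 for the full control effect; nearly all actives have a fitted effect of over 50% in size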
GLP1R cytotox – cytotoxicity counter-screen for GLP-1 receptor inverse agonists; AID 624418; 410,000 compounds, 0.13% hits; HEK293 cAMP-luciferase reporter cells, luminescence, 24 h; Potency, µM (doses to about 38.3 µM), inactives show at the highest dose activity change, negative = inhibition, hits mostly inhibitors;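 note: loss of luciferase light is scored as toxicity; % is set by controls: 0 for no effect and ±100 for the full control effect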
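Seeding density was 200 cells/uL; after overnight-length (12 h) culture, 23 nL compounds went on for 24 h at 37 °C. Readout used a luciferase detection reagent, luminescence taken after 12 min at room temperature.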
RORgamma inh – ROR gamma (mouse) transcription inhibition; 310,000 compounds, 5.4% hits; AID 2551; Drosophila S2 Gal4-RORgamma UAS-luciferase reporter, 20 h; Potency, µM (titrated, usually from 53.6 µM), without a hit: top-dose activity change, negative = inhibition, actives largely listed as inhibitors; note: % is set by controls: 0 for no effect and ±100 for the full control effect; nearly all actives have a fitted effect of over 60% in size
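ROR gamma transcriptional activity was tracked as Gal4-UAS luciferase output in stably transfected Drosophila Schneider cells, with compound added 1 hr before 700 uM copper sulfate induction and a 20 hr ambient-temperature incubation.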
GLP-1R agonist – agonists of human GLP-1 receptor. P43220. HEK293 GLP-1R CRE-luciferase, luminescence, 4-6 h; cells express a hypersensitive GLP-1R form. Potency, µM (titrated, usually from 45.6 µM), for inactives: at the highest dose activation, most hits filed as activators. 380,000 compounds, 0.007% hits. AID 624172; note: % of control where 0% means no effect
The depositor's hits bear a star; u = inconclusive; x = not tested or not shown; [ ] = remark or other dose. Calls come from the whole dose curve; as a rule, active = well fitted curve in the direction sought with a large enough effect; inconclusive = small, poorly fitted or top-dose-only effect, or another doubt; inactive = no such curve, though single readings can be large; an effect the other way counts as inactive or inconclusive. Potency is the fitted concentration of half-maximal effect.

SMILES	GLP1R inv ag	Gal4-VP16 FLuc	GLP1R cytotox	RORgamma inh	GLP-1R agonist
C=CCNc1nc(Nc2ccccc2F)nc(OCC)n1	-21%	11%[10 µM]	11%	13µM*	35%
CCn1cc(/C=N\NC(=O)c2ccc(Cl)cc2)cn1	-15%	-8%	-19%	11µM*	5%
Oc1[nH]c2ccc(Br)cc2c1N=NC(=S)N1CCOCC1	u	1.6µM*	0%	1.6µM*	-3%
CCc1ccc(NC(=O)CC2C(=O)N(c3cccc(C)c3)C(=O)N2Cc2ccco2)cc1 (stereo unspecified)	u	x	-2%	x	x
COc1ccc(S(=O)(=O)NCC(c2ccc(N(C)C)cc2)N2CCCC2)cc1F (stereo unspecified)	-16%	x	-4%	x	x
CC1CCCO1 (stereo unspecified)	x	7%	x	17%	x
S=C(Nc1cccc(Cl)c1)NC1CCCCC1	8.9µM*	10µM*	u	3.5µM*	8%
CCOC(=O)c1ccc(NC(=S)NCc2ccc(F)cc2)cc1	u	x	10%	x	13%
Cc1cccc(N2CCN(C(=O)C3CCCN(S(=O)(=O)c4ccc5c(c4)oc(=O)n5C)C3)CC2)c1C (stereo unspecified)	u	x	-11%	x	-1%
O=[N+]([O-])c1ccccc1NCCNS(=O)(=O)c1ccc(Cl)cc1	-24%	-19%	-20%	44%	1%
CCSc1nnc(NC(=O)c2cccc(OCc3c(C)noc3C)c2)s1	-21%	6%	-18%	-45%	2%
Clc1cccc(N/N=C/c2ccc(N3CCOCC3)s2)c1	2.8µM*	u	u	u	2%
O=C(On1c(-c2ccccc2)nc2ccccc2c1=O)c1ccco1	u	u	-5%	11µM*	0%
COCc1nnc(NC(=O)CSCc2ccccc2)s1	1%	-17%	1%	11µM*	-6%
CCCn1c(=S)[nH]c2cc(C(=O)N(CCO)Cc3ccccc3)ccc2c1=O	u	u	-6%	13µM*	10%
CCOC(=O)C1(CCOc2ccccc2)CCN(Cc2ccc(OC)cc2)CC1	10µM*	x	-14%	x	-1%
COc1ccc2c(c1)O[C@@H](c1cccc(C(F)(F)F)c1)[C@H](OC(=O)NS(=O)(=O)c1ccc(C)cc1)C2=O	x	-3%	x	3%	x
O=C(CSc1nnc(-c2ccc(O)cc2)o1)c1ccc(Br)cc1	8.9µM*	x	-7%	x	x
CCCCCCCCCC(=O)NNC(=O)c1c(O)c2ccccc2n(CC)c1=O	-2%	0%	29%	-11%	-1%
COc1cccc(Cn2c(=O)cnc3cnc(N4CCOCC4)nc32)c1	x	0%	x	-32%	x
COc1cc([N+](=O)[O-])ccc1N/C=C/C(=O)c1cccs1	-37%	8.9µM*	14%	8.9µM*	-15%
COc1cccc(C2=Cc3ccc(F)cc3C(CC(C)=O)N2c2ccc(C#CC3(O)CCCCC3)cc2)c1 (stereo unspecified)	5µM*	x	5%	x	0%
O=C(CCCc1nc(-c2ccc(Cl)cc2)no1)Nc1cccnc1	3%	11µM*	-1%	16µM*	11%
Oc1ccc(/C=N/n2c(COc3ccccc3)n[nH]c2=S)cc1O	81%	-4%	169%	-28%	7%
CC(=NCCc1c(C)[nH]c2ccc(C)cc12)C1=C(O)CC(c2ccccc2)CC1=O (stereo unspecified)	3.5µM*	1%	u	37%	5%
SMILES	GLP1R inv ag	Gal4-VP16 FLuc	GLP1R cytotox	RORgamma inh	GLP-1R agonist
CC(C)(C)OC(=O)NCc1ccc(CNC(=O)c2[nH]cnc2C(=O)N[C@@H](Cc2ccccc2)C(=O)OCc2ccccc2)cc1	0%	u	-18%	11µM*	3%
CSc1ccc(CN(C)C(=O)c2cccc(S(=O)(=O)NCc3ccccc3)c2)cc1	5µM*	-6%	-2%	22%	9%
CN(C)S(=O)(=O)c1cccc(NC(=S)NCCc2ccccn2)c1	15%	8%	4%	15%	-6%
CCCC(=O)Nc1ccc(-c2nc3cc(C)c(C)cc3o2)cc1	-7%	u	-15%	1.3µM*	-10%
Cc1cc(C)nc(-n2nc(C)cc2NC(=O)CNC2CCCCC2)n1	-3%	6.3µM*	u	2.5µM*	8%
O=C(NCCc1ccccc1)C(=O)NC1CCCCC1	0%	12%	6%	-4%	2%
COCCNC(=O)/C(C#N)=C/C=C/c1ccccc1[N+](=O)[O-]	u	-16%	u	13µM*	1%
CC(C)Cc1ccc(C(C)C(=O)Nc2nccs2)cc1 (stereo unspecified)	u	u	-18%	13µM*	-1%
CC1=NN(C(N)=S)C(=O)C1N=Nc1ccc(Cl)cc1Cl (stereo unspecified)	u	0.63µM*	u	0.45µM*	-5%
CC1CCN(c2cc3c(cc2F)c(=O)c(S(=O)(=O)c2cccc(Cl)c2)cn3Cc2ccccc2)CC1	6%	x	-8%	x	x
O=C(NCC(c1ccco1)N1CCc2ccccc21)C(=O)Nc1ccccc1F (stereo unspecified)	u	x	4%	x	-15%
CCOc1ccc(C(=O)CSCCC(=O)O)cc1	12%	0.32µM*	2%	0.28µM*	-1%
COC(=O)c1ccc(COc2cccc3c2OC(C)(C)C3)cc1	u	3%	11%	u	11%
Cc1cccc(NC(=O)c2cnc3sccn3c2=O)c1C	x	-10%	x	45%	x
CCOC(=O)c1c(NC(=O)c2cc(OCC)c(OCC)c(OCC)c2)sc2c1CCCCC2	-4%	x	1%	x	x
CCC1CCCCN1S(=O)(=O)c1ccc(NC(=O)c2nc(S(C)(=O)=O)ncc2Cl)cc1 (stereo unspecified)	u	4µM*	-3%	3.2µM*	-7%
COc1ccccc1-c1cc(C(=O)N/N=C/c2ccoc2)c2ccccc2n1	7%	u	6%	11µM*	2%
CCC(C)C(=O)Nc1nc(C)c(-c2csc(Nc3cc(Cl)ccc3OC)n2)s1 (stereo unspecified)	-24%	u	2%	u	0%
COc1cccc(Cn2c(=O)cnc3cnc(OC)nc32)c1	x	2%	x	-15%	x
CCOc1ncccc1C(=O)N1CCN(c2cc(Cl)ccc2C)CC1	1µM*	6%	-11%	1%	u
CC1=C(C(=O)Nc2ccccc2C)C(c2cccs2)NC(=S)N1 (stereo unspecified)	1%	-2%	18%	-10%	5%
N#Cc1ccccc1NC(=O)CN(Cc1ccccc1)Cc1ccccc1	7.1µM*	15%	28%	4%	10%
CCc1ccc(N(CC)C(=O)Cn2c(=O)oc3ccccc32)cc1	-3%	x	11%	x	x
CC(C)c1onc(-c2c(Cl)cccc2Cl)c1COc1ccc(/C=C/c2cccc(C(=O)O)c2)c(Cl)c1	x	5.6µM*	x	-45%	x
CC12CC[C@@](C(=O)O)(C(=O)C1=O)C2(C)C	x	2%	x	15%	x
CC(=O)Nc1cccc(-c2ccnc3c2CC(C(=O)NCc2cccc(Cl)c2)O3)c1 (stereo unspecified)	u	x	-13%	x	13%
